Experimental data reported in PubChem BioAssay (NCI).
About 79,000 compounds went through this panel and 15% of them were active in at least one assay; those are over-represented in the sample as a whole. Active and inactive are the calls of the source. Cut-off read from the data, not from the text of the source: active = growth inhibition above about 70%; inactive = the rest.

How the values were obtained:
[1] = NCI Yeast Anticancer Drug Screen. Data for the rad52 strain (AID 147);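 note: 0% = growth of vehicle-treated control cultures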; conditions: S. cerevisiae rad52 mutant growth inhibition, active compounds read high
Method in brief: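 Measured: yeast growth inhibition. System: strain with a defined DNA damage repair alteration. Reference: vehicle-treated control cultures.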

[2] = NCI Yeast Anticancer Drug Screen. Data for the wt1 strain (AID 149);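 note: 0% = growth of vehicle-treated wt1 cultures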; conditions: S. cerevisiae wt1 strain (SPY 50644) growth inhibition, active compounds read high
Method in brief: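 wt1 yeast, compound-treated; % growth inhibition vs vehicle control.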

[3] = NCI Yeast Anticancer Drug Screen. Data for the rad50EPP+ strain (AID 151);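 note: 0% = growth of vehicle-treated control cultures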; conditions: S. cerevisiae rad50 mutant strain, active compounds read high
Method in brief: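 One strain with a rad50 alteration (rad50EPP+) was compound-treated, its growth then compared to that of vehicle controls.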

[4] = NCI Yeast Anticancer Drug Screen. Data for the rad50 strain (AID 155);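 note: 0% = growth of vehicle-only cultures of the same strain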; conditions: S. cerevisiae rad50 strain growth inhibition, active compounds read high
Method in brief: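 Genetically altered yeast (DNA repair pathway); compound treatment; growth inhibition vs vehicle ctrl.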

[5] = NCI Yeast Anticancer Drug Screen. Data for the mec2-1 strain (AID 157); conditions: S. cerevisiae mec2-1 strain, active compounds read high
Method in brief: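 Test agents were screened against the mec2-1 yeast strain, with defined DNA repair or cell cycle alteration. Growth was scored as inhibition against vehicle-only controls.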

[6] = NCI Yeast Anticancer Drug Screen. Data for the rad14 strain (AID 159);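 note: 0% = growth of vehicle-treated control cultures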; conditions: S. cerevisiae rad14 strain growth inhibition, active compounds read high
Method in brief: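 Test compounds were applied to a repair-deficient yeast strain. Its growth was then compared with that of cultures given vehicle alone, and inhibition was expressed relative to those controls.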

[7] = NCI Yeast Anticancer Drug Screen. Data for the sgs1 mgt1 strain (AID 161);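 note: 0% = growth of cultures given vehicle only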; conditions: S. cerevisiae sgs1 mgt1 strain, active compounds read high
Method in brief: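 Test agents were incubated with a DNA-repair-mutant yeast strain. Growth was then read and compared against vehicle-treated controls.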

[8] = NCI Yeast Anticancer Drug Screen. Data for the CLN2oe strain (AID 163);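 note: 0% = growth of vehicle-only control cultures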; conditions: S. cerevisiae CLN2oe strain, active compounds read high
Method in brief: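 Here, growth inhibition in a cell-cycle-altered yeast strain after compound exposure was quantified against vehicle control growth.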

[9] = NCI Yeast Anticancer Drug Screen. Data for the cln2 rad14 strain (AID 165);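 note: 0% = growth equal to vehicle treated cultures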; conditions: S. cerevisiae cln2 rad14 strain, active compounds read high
Method in brief: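 Growth of compound-exposed yeast (cln2 rad14 genotype) measured and expressed as inhibition relative to vehicle.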

[10] = NCI Yeast Anticancer Drug Screen. Data for the bub3 strain (AID 167); conditions: S. cerevisiae bub3 mutant strain, active compounds read high
Method in brief: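 Yeast carrying a defined mutation is treated with each compound, and growth is compared with that of vehicle-exposed cells to give inhibition.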

[11] = NCI Yeast Anticancer Drug Screen. Data for the wt2 strain (AID 169);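 note: 0% = growth of vehicle-treated yeast cultures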; conditions: S. cerevisiae wt2 strain growth inhibition, active compounds read high
Method in brief: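 Genetically defined yeast strains from a DNA-repair/cell-cycle panel were used. Compound-exposed yeast growth was measured, and the inhibition was calculated relative to vehicle treatment.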

[12] = NCI Yeast Anticancer Drug Screen. Data for the mlh1 strain (AID 171);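 note: 0% = growth of vehicle-treated control cultures of the same strain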; conditions: S. cerevisiae mlh1 strain growth inhibition, active compounds read high
Method in brief: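 Here the genetically defined yeast mutant is grown with each compound, and the extent to which its growth falls below that of vehicle-exposed cells is reported.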

[13] = NCI Yeast Anticancer Drug Screen. Data for the sgs1 strain (AID 173);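 note: 0% = growth of vehicle-only control cultures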; conditions: S. cerevisiae sgs1 mutant, active compounds read high
Method in brief: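 Relative growth inhibition, referenced to vehicle, was determined in a yeast strain with a defined alteration affecting DNA damage repair or cell cycle control after compound exposure.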

[14] = NCI Yeast Anticancer Drug Screen. Data for the mlh1 rad18 strain (AID 175); conditions: S. cerevisiae mlh1 rad18 strain growth inhibition, active compounds read high
Method in brief: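 In this whole-cell yeast screen, a strain with altered DNA damage repair is challenged with compound, and its growth is measured against matched vehicle-treated controls.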

[15] = NCI Yeast Anticancer Drug Screen. Data for the rad18 strain (AID 177); conditions: S. cerevisiae rad18 mutant growth inhibition, active compounds read high
Method in brief: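 Screen uses a yeast strain with a defined lesion in DNA damage repair; compound effect is read as loss of growth compared to untreated vehicle cultures.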

[16] = at 5.0 µM (retest, dose inferred, filed as 0.5)
[17] = at 50.0 µM (retest, dose inferred, filed as 5.0)

Measured: growth inhibition

N#C/C(=C1C=C/C(=N/O)c2ccccc2/1)c1ccccc1
active: [1]; at 33.0 µM 84% | [1]; at 100.0 µM 71% | [4]; at 33.0 µM 92% | [4]; [17] 97% | [4]; at 50.0 µM 96.6% | [4]; at 100.0 µM 87% | [5]; [17] 97% | [5]; at 50.0 µM 98% | [6]; at 100.0 µM 71% | [7]; [17] 97% | [7]; at 50.0 µM 96.6% | [9]; [17] 97% | [9]; at 50.0 µM 95.8% | [10]; [17] 95% | [10]; at 50.0 µM 97.7% | [12]; at 33.0 µM 73% | [13]; at 33.0 µM 95% | [14]; [17] 96% | [14]; at 50.0 µM 91.5% | [15]; at 33.0 µM 88% | [15]; at 100.0 µM 80%
inactive: [1]; at 1.2 µM -1% | [1]; at 3.7 µM -1% | [1]; at 11.0 µM 1% | [2]; at 1.2 µM -3% | [2]; at 3.7 µM -4% | [2]; at 11.0 µM -6% | [2]; at 33.0 µM 53% | [2]; at 100.0 µM 56% | [3]; at 1.2 µM 7% | [3]; at 3.7 µM 13% | [3]; at 11.0 µM 16% | [3]; at 33.0 µM 36% | [3]; at 100.0 µM 35% | [4]; at 1.2 µM 2% | [4]; at 3.7 µM 1% | [4]; [16] 47% | [4]; at 11.0 µM 4% | [5]; at 1.2 µM -3% | [5]; at 3.7 µM -8% | [5]; [16] 24% | [5]; at 11.0 µM -8% | [5]; at 33.0 µM 52% | [5]; at 100.0 µM 49% | [6]; at 1.2 µM -3% | [6]; at 3.7 µM -6% | [6]; at 11.0 µM -3% | [6]; at 33.0 µM 55% | [7]; [16] 60% | [8]; at 1.2 µM -5% | [8]; at 3.7 µM -6% | [8]; at 11.0 µM -6% | [8]; at 33.0 µM 49% | [8]; at 100.0 µM 62% | [9]; [16] 8% | [10]; at 1.2 µM -6% | [10]; at 3.7 µM -10% | [10]; [16] 49% | [10]; at 11.0 µM -8% | [10]; at 33.0 µM 42% | [10]; at 100.0 µM 50% | [11]; at 1.2 µM -4% | [11]; at 3.7 µM -5% | [11]; at 11.0 µM -4% | [11]; at 33.0 µM 49% | [11]; at 100.0 µM 36% | [12]; at 1.2 µM -1% | [12]; at 3.7 µM -2% | [12]; at 11.0 µM 1% | [12]; at 100.0 µM 57% | [13]; at 1.2 µM -2% | [13]; at 3.7 µM -2% | [13]; at 11.0 µM 1% | [13]; at 100.0 µM 66% | [14]; [16] 49% | [15]; at 1.2 µM -1% | [15]; at 3.7 µM 3% | [15]; at 11.0 µM -1%
